Measured values from PubChem BioAssay (NCATS).
Results filed as inconclusive are left out. Active and inactive are the calls of the source. The call rests on the fitted dose curve; in most records, active means well fitted inhibition curve with a large enough effect; inconclusive means small, poorly fitted or top-dose-only effect; inactive means flat fitted curve, though single readings scatter. Where a SMILES comes first, the peptide text is derived from it. [ ]: non-standard residue; d: D form.

What was measured:
CRL-7250 = normal cell line; experiment: Cytotoxic Profiling of Annotated Libraries Using Quantitative High-Throughput Screening (AID 1296008); details: Five cell lines viability, CellTiter-Glo ATP luminescence, 48-72 h; max response: active compounds read low; further: potency means the concentration at half of the fitted maximal effect; on max response: on the % scale 0 is the no-effect control and ±100 the full control effect
Procedure, shortened: (§1)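 Cells exposed to compounds for 48 or 72 hr at 37 degrees Celsius. Viability read as ATP-coupled luminescence with CellTiter-Glo after 10 min at room temperature.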

HEK293 = experiment: as above; details: Five cell lines viability, CellTiter-Glo ATP luminescence, 48-72 h; max response: active compounds read low
Procedure, shortened: as §1

HaCat = experiment: as above; details: Five cell lines viability, CellTiter-Glo ATP luminescence, 48-72 h; max response: active compounds read low
Procedure, shortened: as §1

KB-3-1 = experiment: as above; details: Five cell lines viability, CellTiter-Glo ATP luminescence, 48-72 h; max response: active compounds read low
Procedure, shortened: as §1

NIH3T3 = experiment: as above; details: Five cell lines viability, CellTiter-Glo ATP luminescence, 48-72 h; max response: active compounds read low
Procedure, shortened: as §1

HEK293T = experiment: qHTS assay to identify novel small-molecules to repurpose for Merkel cell carcinoma treatment (AID 1296009); details: MCC and control cell lines, CellTiter-Glo viability, 72 h; series mostly up to 44.8 µM
Procedure, shortened: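 Cells were incubated with compound for 72 hr at 37 degree celsius before CellTiter-Glo addition. Luminescence was normalized with no-cell wells as full cytotoxicity and DMSO as baseline.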
Further: nearly all actives have a fitted effect of over 60% in size.

O=C(NCc1ccc(OC(F)(F)F)cc1)C1c2ccccc2C(=O)N1C1CCOCC1 (stereo not drawn)
inactive: outcome (CRL-7250) | outcome (HEK293) | max response (HaCat) -6.26% | outcome (KB-3-1) | outcome (NIH3T3) | Potency (HEK293T)

C[C@@H]1CC[C@]2(C)C3(C)CC[C@@]2(OC3=O)[C@@]12C[C@H](c1ccoc1)OC2=O
inactive: max response (CRL-7250) -6.81% | outcome (HEK293) | max response (HaCat) -0.0916% | max response (KB-3-1) -4.36% | max response (NIH3T3) -0.649% | Potency (HEK293T)

OC[C@H]1O[C@@H](n2cnc3c(NCc4ccc(O)cc4)ncnc32)[C@H](O)[C@@H]1O
active: Potency (CRL-7250) 6.51 µM
inactive: outcome (HEK293) | max response (HaCat) -13.2% | max response (KB-3-1) -13.6% | outcome (NIH3T3) | Potency (HEK293T)

COc1cc([C@@H]2Oc3c(OC)cc(CCCO)cc3[C@@H]2CO[C@@H]2O[C@H](CO)[C@@H](O)[C@H](O)[C@H]2O)ccc1O
inactive: outcome (CRL-7250) | outcome (HEK293) | max response (HaCat) -11.2% | max response (KB-3-1) 9.39% | outcome (NIH3T3) | Potency (HEK293T)

CC(C)CC1(C(=O)OCc2ccc(O[C@@H]3O[C@H](CO)[C@@H](O)[C@H](O)[C@H]3O)cc2)CC(=O)OC(C(=O)O)CC(=O)OCC2OC(O1)C(OC(=O)/C=C/c1ccc(O)cc1)C(O)C2O (stereo partly drawn)
inactive: max response (CRL-7250) 2.72% | outcome (HEK293) | max response (HaCat) -1.08% | max response (KB-3-1) 8.15% | outcome (NIH3T3) | outcome (HEK293T) inactive [at 9.27 µM]

CC(/C=C/C1(O)C(C)(C)CC(O)CC1(C)O)OC1OC(CO)C(O)C(O)C1O (stereo not drawn)
inactive: outcome (CRL-7250) | outcome (HEK293) | max response (HaCat) -8.69% | outcome (KB-3-1) | outcome (NIH3T3) | Potency (HEK293T)

COC(=O)[C@@H]1C2CC3c4[nH]c5ccccc5c4CCN3CC2CC[C@@H]1O (stereo partly drawn)
inactive: outcome (CRL-7250) | outcome (HEK293) | max response (HaCat) -0.215% | max response (KB-3-1) 6.91% | outcome (NIH3T3) | Potency (HEK293T)

CNC(=O)c1ccc2cc([C@@]3(O)CCn4cncc43)ccc2c1
inactive: outcome (CRL-7250) | outcome (HEK293) | max response (HaCat) 4.91% | outcome (KB-3-1) | outcome (NIH3T3) | Potency (HEK293T)

COC1=Cc2c(nc3n(c2=O)C(C)C(=O)NC3(O)C(C)C)OC=C1 (stereo not drawn)
inactive: outcome (CRL-7250) | outcome (HEK293) | max response (HaCat) 4.53% | max response (KB-3-1) 6.94% | max response (NIH3T3) 2.45% | Potency (HEK293T)

CC1=CC(=O)CC(C)(CO[C@@H]2O[C@H](CO)[C@@H](O)[C@H](O)[C@H]2O)C1(O)/C=C/C(C)=C/C(=O)O (stereo partly drawn)
inactive: outcome (CRL-7250) | outcome (HEK293) | max response (HaCat) -0.434% | outcome (KB-3-1) | outcome (NIH3T3) | Potency (HEK293T)

CC1(C)O[C@@]2(C)CC[C@@H]1C[C@@H]2OC1OC(CO)C(O)C(O)C1O (stereo partly drawn)
inactive: outcome (CRL-7250) | outcome (HEK293) | max response (HaCat) -5.55% | outcome (KB-3-1) | max response (NIH3T3) -8.31% | Potency (HEK293T)

COC1=CC(=O)O[C@@H](/C=C/c2ccccc2)[C@@H]1O
inactive: outcome (CRL-7250) | outcome (HEK293) | max response (HaCat) 4.5% | outcome (KB-3-1) | outcome (NIH3T3) | Potency (HEK293T)

CN1C(=O)c2ccccc2NC(=O)[C@]12O[C@@H]2c1cccc(O)c1
inactive: max response (CRL-7250) -2% | outcome (HEK293) | max response (HaCat) -7.54% | max response (KB-3-1) 4.06% | max response (NIH3T3) -15.7% | Potency (HEK293T)

CC(=O)N[C@H](Cc1ccc(O)cc1)C(=O)N[C@H](CCCN=C(N)N)C(=O)N[C@H](Cc1ccccc1)C(N)=O (Ac-[dY]-[dR]-[dF]-NH2)
inactive: max response (CRL-7250) -2.02% | outcome (HEK293) | max response (HaCat) -6.09% | outcome (KB-3-1) | outcome (NIH3T3) | Potency (HEK293T)

CC1CCCC2OC2C(=O)c2c(O)cc(O)cc2CC(=O)O1 (stereo not drawn)
inactive: max response (CRL-7250) -0.57% | outcome (HEK293) | max response (HaCat) -2.51% | max response (KB-3-1) 3.41% | outcome (NIH3T3) | Potency (HEK293T)

C[C@@H]1O[C@@H](O[C@H]2[C@H](O)[C@@H](O)[C@H](OC[C@H]3O[C@@H](OC(=O)[C@]45CCC(C)(C)C[C@H]4C4=CCC6[C@@]7(C)C[C@H](O)[C@H](O[C@@H]8O[C@H](CO)[C@@H](O)[C@H](O)[C@H]8O)[C@@](C)(C(=O)O)C7CC[C@@]6(C)[C@]4(C)CC5)[C@H](O[C@@H]4O[C@H](CO)[C@@H](O)[C@H](O)[C@H]4O)[C@@H](O)[C@@H]3O)O[C@@H]2CO)[C@H](O)[C@H](O)[C@H]1O (stereo partly drawn)
inactive: max response (CRL-7250) 2.51% | outcome (HEK293) | max response (HaCat) 4.68% | max response (KB-3-1) 7.15% | max response (NIH3T3) 3.41% | outcome (HEK293T) inactive [at 9.27 µM]

C=CC1(C)CC(O)C2(CCC3C(C)(C(=O)O)CCCC3(C)C2=O)C1 (stereo not drawn)
inactive: max response (CRL-7250) -1.04% | outcome (HEK293) | max response (HaCat) -1.18% | outcome (KB-3-1) | max response (NIH3T3) 1.85% | Potency (HEK293T)

O=C(OCC12OC1C=CC(OC(=O)c1ccccc1)C2O)c1ccccc1 (stereo not drawn)
inactive: max response (CRL-7250) 4.27% | outcome (HEK293) | max response (HaCat) 0.27% | max response (KB-3-1) 9.03% | max response (NIH3T3) -13.1% | Potency (HEK293T)
